Assay outcomes (PubChem)
A selection: hits, their analogues and other compounds. The true share with any hit is near 19%.
IL-1B inflam inh = inhibitors of inflammasome signaling (IL-1 beta secretion); THP-1 LPS/ATP IL-1B secretion, AlphaLISA, 16 h; active compounds read low; activity change, % at 57.5 µM; 4.7% of 360,000 active; AID 743279; in the data active means activity change below about -50%; inconclusive means mostly about -30% to -49%
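THP-1 cells pretreated 1 hr with compounds (up to 57.5 uM final), then stimulated with LPS (250 ng/mL final) plus ATP (1.25 mM final); secreted IL-1B measured by AlphaLISA after 16 hr, decreased signal indicating inhibition.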
TDP1 cell CPT = DT40-hTDP1 cell growth loss with CPT. AID 686979. 12% of 420,000 active. Potency, µM (top dose mostly 46.2 µM), without a hit: top-dose activity change, negative = growth inhibition, most hits filed as inhibitors. chicken DT40 Tdp1-/-;hTDP1 cells + 20 nM CPT, ATP luminescence, 48 h; further: potency means the concentration at half of the fitted maximal effect; nearly all actives have a fitted effect of over 55% in size
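Cell growth measured by CellTiter-Glo luminescence after a minimum 48 h, 37 C compound exposure with 20 nM CPT in Tdp1-knockout DT40 cells stably expressing hTDP1, seeded 400/well; qHTS titration format.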
HT1080 IDH1KD tx = HT-1080 IDH1 knockdown cell toxicity (counter line). HT-1080 IDH1 knockdown viability, ATP luminescence, 48 h. Potency, µM (highest dose often 46.1 µM), for the others: at the top dose activity, negative = toxicity, usual class: cytotoxic. 2% of 360,000 active. AID 686971;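 further: potency means the concentration at half of the fitted maximal effect; 0% = DMSO wells and -100% = cell-free medium wells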
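Using the IDH1-knockdown HT-1080 line run in the same batch and compound series as the NT line, viability after 48 h at 37 °C was determined by CellTiter-Glo luminescence and expressed as % activity.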
HT1080NT lethal = kills 2HG-producing HT-1080-NT fibrosarcoma cells; HT-1080-NT fibrosarcoma viability, CellTiter-Glo ATP luminescence, 48 h; Potency, µM (series often up to 46.1 µM), inactives show top-dose activity, negative = less viability, actives largely listed as cytotoxic; 1.6% of 360,000 active; AID 686970;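 further: NT is the 2HG producing partner of a matched IDH1 knockdown line; potency means the concentration at half of the fitted maximal effect; 0% = DMSO-treated cells and -100% = media-only wells without cells; nearly all actives have a fitted effect of over 55% in size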
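Toxicity toward the 2HG-producing NT line was scored as %Activity, normalised to DMSO and no-cell wells, from CellTiter-Glo luminescence after 48 hours' treatment.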
DT40 TDP1 no CPT = qHTS for Inhibitors of human tyrosyl-DNA phosphodiesterase 1 (TDP1): qHTS in cells in absence of CPT; 15% of 420,000 active; AID 686978, 2013; DT40 Tdp1-/- hTDP1 cells, no CPT, ATP luminescence, 48 h; Potency, µM (highest dose often 46.2 µM), inactives show at the highest dose activity change, negative = growth inhibition, actives largely listed as inhibitors; further: potency means the concentration at half of the fitted maximal effect; nearly all actives have a fitted effect of over 55% in size
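Compound effects on proliferation are scored in DT40 Tdp1-/-;hTDP1 cells in the absence of CPT. ATP levels (CellTiter-Glo luminescence) are recorded after a ≥48 hr, 37 °C incubation.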
Starred values were filed as active, the others as inactive; i = inactive; ? = inconclusive; · = no result shown; [ ] = another dose, or the depositor's remark. Unless noted, the call rests on the fitted dose curve; in most records, active means well fitted curve in the direction sought with a large enough effect; inconclusive means small, poorly fitted or top-dose-only effect, or another doubt; inactive means no such curve, though single readings can be large; an effect the other way counts as inactive or inconclusive. Unless noted, on the % scale 0 is the no-effect control and ±100 the full control effect.

SMILES	IL-1B inflam inh	TDP1 cell CPT	HT1080 IDH1KD tx	HT1080NT lethal	DT40 TDP1 no CPT
Cc1ccc(-c2csc(NC(=O)C[n+]3cc(-c4ccccc4)n4c3CCC4)n2)cc1	-87.4*	20.6µM*	?	-22.9%	18.4µM*
COCCNC(=S)N/N=C(\C)c1ccc2cc(OC)ccc2c1	-88.4*	13µM*	-24.6%	-15.1%	25.9µM*
O=C(Nc1ccccc1)Nc1cccc(Cl)c1Cl	-18.8	?	?	?	?
COc1ccc(OCC(=O)Nc2nc3cc4c(cc3s2)OCCO4)cc1	-2.6	2.6%	8.5%	4.5%	-7.8%
Cc1cc(C(C)(C)C)cc(C)c1S(=O)(=O)N1CC(=O)Nc2ccccc21	-62.5*	?	?	-28.9%	-29.7%
COc1ccc(N2C(=O)C(CC(N)=O)N(NC(=O)c3cccc(OC)c3)C2=S)cc1 (stereo not drawn)	-20.2	7.0%	19.1%	16.5%	-0.9%
Cc1cccc(NC(=O)c2ccc(Cl)c(S(=O)(=O)N3CCCC3)c2)n1	i	-12.1%	-0.9%	-0.6%	?
CCOc1ccc(/C=C/C(=O)NCc2ccccc2)cc1	13.2	-26.2%	23.0%	11.1%	?
CCOC(=O)[C@@H]1[C@H]2COc3cc(OC)ccc3[C@@H]2N2C(=O)N(c3ccc(Br)cc3)C(=O)[C@@]12C	-1.3	?	-0.4%	19.1%	?
O=C(NCCOC(=O)c1ccc(Cl)cc1)c1cccnc1	-11.2	-22.3%	-4.6%	-5.2%	-15.6%
c1ccc(-n2nnnc2Sc2ncnc3sc4c(c23)CCCC4)cc1	-25.2	4.11µM*	-0.8%	7.1%	3.26µM*
CN(C)Cc1cccc([N+](=O)[O-])c1O	6.0	7.5%	4.9%	8.0%	13.8%
COc1ccc(Oc2ncc3ncc(=O)n(CCC#N)c3n2)cc1	·	12.7%	·	·	?
CCOc1ccccc1N1CCN(C(=S)NC(=O)C23CC4CC(CC(C4)C2)C3)CC1	-9.3	18.4µM*	-5.6%	-6.1%	16.4µM*
COc1ccc(NC(=O)Cc2c(C)n(C(=O)c3ccc(Cl)cc3)c3ccc(OC)cc23)cc1	26.7	-10.3%	-1.0%	4.9%	-28.7%
CCOc1ccc(CC(=O)N2N=C(C)CC2(O)C(F)(F)F)cc1 (stereo not drawn)	-8.0	18.4µM*	8.1%	8.7%	5.8µM*
COc1ccccc1/C=C/C(=O)NCc1ccccn1	-19.0	8.4%	10.7%	2.8%	-14.0%
CCc1ccc(NC(=O)c2sc3nc4n(c(=O)c3c2C)CCC4)cc1	-3.2	-22.2%	-3.0%	-6.0%	-21.9%
COc1ccc(N2C(=O)CSC2c2ccccc2F)c(OC)c1 (stereo not drawn)	-18.4	-20.0%	-9.0%	5.1%	-35.0%
Cc1ccc(S(=O)(=O)/N=C(\CN2CCCCC2)N2CCOCC2)cc1	-7.4	-21.6%	9.1%	-0.9%	-11.1%
Cc1ccc(CN2C(=O)CSC2c2ccc(F)cc2)cc1 (stereo not drawn)	18.2	-18.0%	4.9%	-8.5%	?
COc1ccc(C(=O)N2[C@@H](C(C)C)COc3cc(Br)ccc3S2(=O)=O)cc1	6.1	18.4µM*	?	-21.6%	?
CS(=O)(=O)Nc1cccc(C(=O)CC2(O)C(=O)Nc3ccc(Br)cc32)c1 (stereo not drawn)	39.4	?	0.1%	-0.1%	20.6µM*
Cc1ccc(C)c(NC(=O)CSc2nccn2-c2cccc(C)c2C)c1	·	18.4µM*	·	·	20.6µM*
Cc1ccc(S(=O)(=O)Nc2ccc(-c3ccc(N4CCCCCC4)nn3)cc2)cc1C	·	2.91µM*	·	·	-49.3%
SMILES	IL-1B inflam inh	TDP1 cell CPT	HT1080 IDH1KD tx	HT1080NT lethal	DT40 TDP1 no CPT
CC(C)C(C)NC(=O)COc1ccc(OCc2ccccc2)cc1 (stereo not drawn)	23.2	?	-2.5%	-5.7%	?
O=C(COc1ccc(F)cc1)NC1CC(=O)N(c2ccc3c(c2)OCCO3)C1 (stereo not drawn)	·	-13.9%	·	·	-22.2%
Cc1cccc(/C=N/NC(=O)c2cc(-c3cccnc3)nc3ccccc23)c1	46.7	-0.4%	19.6%	10.1%	-2.7%
COc1cc2c(cc1OC)C(c1ccc(Br)cc1)NC(=O)C2 (stereo not drawn)	-71.0*	2.2%	-4.3%	-3.8%	-16.7%
CC1CCC(Nc2nc3c(-c4cccc(C(F)(F)F)c4)nnn3c3ccccc23)CC1 (stereo not drawn)	·	?	·	·	29.1µM*
O=C(N/N=C/c1cccs1)c1n[nH]c2c1CCCC2	-25.8	?	14.6µM*	20.6µM*	20.6µM*
COc1ccc(NC(=O)c2ccc3c(=O)n4nc(Nc5cc(C)ccc5C)sc4nc3c2)cc1	·	6.51µM*	·	·	5.8µM*
COc1ccc(NC(=O)c2cc(C3CCCCN3S(=O)(=O)c3cn(C)cn3)on2)c(C)c1 (stereo not drawn)	?	-14.2%	?	5.9%	-7.2%
Cc1cc2c(=O)n(C)c(SCC(=O)Nc3cccc(O)c3)nc2s1	13.1	?	-6.2%	-9.5%	-29.4%
O=C(O)C1C2C=CC(C2)C1C(=O)NCc1ccc(Cl)c(Cl)c1 (stereo not drawn)	25.8	14.6µM*	-2.3%	-1.2%	-4.0%
N#Cc1ccc(CSc2ccc(S(=O)(=O)N3CCCCCC3)cn2)cc1	-4.7	?	-20.2%	-4.4%	29.1µM*
COc1cccc(NC(=O)CN(C)C(=O)/C=C/c2ccc(S(=O)(=O)N3CCCCCC3)cc2)c1	-2.9	?	?	-14.7%	18.4µM*
CCCCC[C@H]1CN(CCCC)C(=O)[C@@H]1CC(=O)NCc1ccc(OC)cc1	-20.5	?	11.3%	2.1%	?
COC(=O)c1c(OCc2cccnc2)cc(=O)n2c1CCN(C(=O)c1cccc(N(C)C)c1)CC2	·	-6.4%	·	·	-8.1%
Cc1ccccc1N/N=C1\CCCNC1=O	-53.8*	-20.6%	2.2%	-3.9%	-7.8%
COc1ccc(C(=O)NCC(c2ccc(N(C)C)cc2)N2CCOCC2)cc1 (stereo not drawn)	·	7.31µM*	·	·	10.3µM*
COc1ccc(-c2cc(C#N)nc(Cl)n2)cc1	·	4.11µM*	9.2µM*	7.31µM*	4.61µM*
COCCCNC(=O)C1CCC(CNS(=O)(=O)c2ccc3c(c2)N(C(C)=O)CCO3)CC1 (stereo not drawn)	15.0	-3.1%	3.5%	-5.1%	3.6%
COC(=O)c1ccccc1S(=O)(=O)N1CCC(C(=O)N(C)CCOc2ccccc2)CC1	-7.6	?	1.8%	1.9%	-26.1%
COc1ccc(NS(=O)(=O)c2nnc(NC(=O)c3ccccc3F)s2)cc1	-23.3	5.0%	0.9%	6.6%	?
CC1(C(=O)NCc2ccccc2)CN(S(C)(=O)=O)CC(=O)N1CCc1ccc(O)cc1 (stereo not drawn)	-6.3	10.1%	11.7%	1.7%	22.9%
OC[C@@H]1CN(Cc2ccc(Cl)cc2)C[C@H](n2cnc3c(N4CCN(c5ccccc5)CC4)ncnc32)O1	-17.6	?	16.4µM*	18.4µM*	18.4µM*
CCN(CC)CCN(C(=O)c1cc2ccccc2cc1OC)c1nc2ccc(OC)cc2s1	?	?	?	?	18.4µM*
